Experimental data reported in PubChem BioAssay (Tox21).
Results filed as inconclusive are left out. A call without a number means that no potency is given here. Calls of active or inactive are those of the source. Unless noted, calls come from the whole dose curve; as a rule, active = well fitted curve in the direction sought with a large enough effect in the repeat runs; inconclusive = weak or mixed curves; inactive = no such curve, though single readings can be large; an effect the other way counts as inactive or inconclusive.

Legend:
[1] = qHTS assay to identify small molecule agonists of the NFkB signaling pathway (AID 1159509; active = well fitted curve in the direction sought with a large enough effect in the signal ratio in the repeat runs, not every such curve was filed as active; the % refers to the signal ratio); settings: NFkB-bla ME-180 cells, beta-lactamase FRET ratio, 5 h; series mostly up to 61 µM
In short: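 Readout: FRET fluorescence, 405 nm excitation, 460/530 nm emission; beta-lactamase expression disrupts FRET. Cells: ME-180 stably carrying NF-kB-driven bla reporter. Compound exposure 5 hr, 37 C, 5% CO2.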

[2] = qHTS assay to identify small molecule agonists of the endoplasmic reticulum stress response signaling pathway (AID 1159516; active = well fitted activation curve with a large enough effect in the signal ratio in the repeat runs, not every such curve was filed as active; the % refers to the signal ratio); settings: ESRE-bla HeLa, ER stress beta-lactamase reporter, 5 h; series mostly up to 61 µM
In short: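 Using a HeLa line with an ESRE-driven beta-lactamase gene, agonist activity was measured by FRET substrate fluorescence (460 and 530 nm emission) after cells were treated with compounds for 5 hr at 37 C and 5% CO2.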

[3] = qHTS assay to identify small molecule antagonists of the retinoid-related orphan receptor gamma (ROR-gamma) signaling pathway - cell viability counter screen (AID 1159520); settings: Tet-on RORgamma CHO cells viability, ATP luminescence, 16 h; series mostly up to 92.4 µM; note: nearly all actives have a fitted effect of over 50% in size
In short: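 Tet-on ROR gamma CHO cells (1,000/well) were plated 4 hr, given compounds in DMSO for 2 hr at 37 C, then induced with 1 uM final doxycycline for 16 hr. Viability was read as ATP by CellTiter-Glo luminescence after 30 min.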

[4] = biological target: Nuclear receptor ROR-gamma (Homo sapiens) (UniProt P51449); assay: qHTS assay to identify small molecule antagonists of the retinoid-related orphan receptor gamma (ROR-gamma) signaling pathway (AID 1159521; note: nearly all actives have a fitted effect of over 50% in size; note: potency is the fitted concentration of half-maximal effect); settings: Tet-on RORgamma CHO cells, RORE-luciferase, 16 h; series mostly up to 92.4 µM
In short: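 Cells were plated, rested 4 h at 37 C, exposed to compounds for 2 h, then given 1 uM final doxycycline hyclate to induce RORγ expression. After 16 h, ONE-Glo luminescence from the ROR response element reporter was measured.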

[5] = qHTS assay to identify small molecule agonists of the AP-1 signaling pathway - cell viability counter screen (AID 1159525; calls by dose curve; note: nearly all actives have a fitted effect of over 55% in size); settings: ME-180 AP-1-bla cells viability, ATP luminescence, 5 h; series mostly up to 76.8 µM
In short: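 Each titration point was normalised to DMSO and tetra n-octyl ammonium bromide controls. The read was Cell Titer Glo luminescence after 30 min at RT, following 5 h compound exposure of ME-180 AP-1-bla cells at 37 °C.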

[6] = qHTS assay to identify small molecule agonists of the AP-1 signaling pathway (AID 1159526; calls by dose curve); settings: ME-180 (cervical carcinoma) AP-1-bla reporter, beta-lactamase FRET ratio, 5 h; series mostly up to 76.8 µM
[7] = biological target: Retinoic acid receptor RXR-alpha (Homo sapiens) (UniProt P19793); assay: qHTS assay to identify small molecule agonists of the RXR signaling pathway (AID 1159527; calls by dose curve; note: nearly all actives have a fitted effect of over 35% in size; note: potency is the fitted concentration of half-maximal effect); settings: HEK293T RXRa-UAS-bla, beta-lactamase ratio, 16 h; series mostly up to 76.8 µM
Chain of Retinoic acid receptor RXR-alpha (Homo sapiens) (P19793 whole entry, looked up): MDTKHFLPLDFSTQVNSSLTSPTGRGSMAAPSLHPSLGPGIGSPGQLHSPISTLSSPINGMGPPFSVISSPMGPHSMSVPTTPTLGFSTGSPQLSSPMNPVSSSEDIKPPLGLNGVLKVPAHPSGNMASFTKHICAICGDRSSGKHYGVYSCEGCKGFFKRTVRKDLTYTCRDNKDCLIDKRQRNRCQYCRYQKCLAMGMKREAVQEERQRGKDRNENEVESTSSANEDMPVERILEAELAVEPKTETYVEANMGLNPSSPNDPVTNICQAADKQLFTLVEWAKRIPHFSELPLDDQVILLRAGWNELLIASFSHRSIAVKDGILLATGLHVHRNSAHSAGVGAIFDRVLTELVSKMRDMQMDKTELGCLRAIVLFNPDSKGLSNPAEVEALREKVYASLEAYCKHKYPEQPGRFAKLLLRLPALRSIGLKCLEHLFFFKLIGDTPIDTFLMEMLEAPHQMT
In short: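 Cells plated at 2,000/well, rested 5 hr at 37 C, pin-dosed with DMSO compound solutions, incubated 16 hr, then loaded with B/G FRET substrate for 2 hr at RT before dual-emission fluorescence reading.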

[8] = qHTS assay to identify small molecule agonists of the RXR signaling pathway - cell viability counter screen (AID 1159529); settings: RXR-alpha-bla HEK293T viability, CellTiter-Glo, 16 h; series mostly up to 76.8 µM;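 note: HEK 293T cells carrying an RXR-alpha UAS beta-lactamase reporter; nearly all actives have a fitted effect of over 50% in size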
In short: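 Steps: seed RXR-alpha-UAS-bla HEK 293T cells in assay medium containing 2% charcoal-stripped FBS; incubate 5 hr; add compounds in DMSO; incubate 16 hr at 37 C; after the bla read, add CellTiter-Glo and read luminescence at 30 min.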

[9] = qHTS assay to identify small molecule antagonists of the retinoid acid receptor (RAR) signaling pathway - cell viability counter screen (AID 1159551); settings: C3RL4 cells viability, ATP luminescence (CellTiter-Glo), 6 h; series mostly up to 92.4 µM; note: nearly all actives have a fitted effect of over 35% in size
In short: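 ATP-based viability, C3RL4 cells, 6 h at 37 C with 1 uM final retinol co-added after compound; luminescence read 30 min post CellTiter-Glo, RT.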

[10] = qHTS assay to identify small molecule antagonists of the retinoic acid receptor (RAR) signaling pathway (AID 1159552; note: nearly all actives have a fitted effect of over 50% in size); settings: C3RL4 RARE luciferase reporter, retinol-stimulated, 6 h; series mostly up to 92.4 µM
In short: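 Retinol at 1 uM final stimulated RARE-luciferase expression in C3RL4 cells exposed to test compounds for 6 hr at 37 C. Reduced luminescence, read 30 min after detection reagent, indicated pathway antagonism.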

[11] = qHTS assay to identify small molecule agonists of the retinoic acid receptor (RAR) signaling pathway (AID 1159553); settings: C3RL4 RARE luciferase reporter, agonist, 6 h; series mostly up to 73.3 µM; note: potency is the fitted concentration of half-maximal effect
In short: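 Quantitative high-throughput format: the Tox21 10K library was tested on C3RL4 RARE-luciferase cells for 6 hr at 37 C and 5% CO2, with luminescence measured after a 30 min room-temperature reagent step.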

[12] = qHTS assay to identify small molecule antagonists of the vitamin D receptor (VDR) signaling pathway - cell viability counter screen (AID 743225); settings: VDR-bla HEK293T viability, CellTiter-Glo luminescence, 16 h; series mostly up to 61 µM; note: nearly all actives have a fitted effect of over 50% in size; note: potency is the fitted concentration of half-maximal effect
In short: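 HEK293T VDR-bla; cpd + 1a,25-(OH)2D3 3 nM final, 16 h 37C/5% CO2; B/G FRET substrate 2 h RT; then CellTiter-Glo 30 min RT, luminescence.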

[13] = qHTS assay to identify small molecule agonists of the endoplasmic reticulum stress response signaling pathway - cell viability counter screen (AID 1159517; calls by dose curve); settings: ESRE-bla HeLa viability, CellTiter-Glo luminescence, 5 h; series mostly up to 61 µM
In short: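 Cytotoxicity of test compounds toward ESRE-bla HeLa cells was assessed after 5 hr exposure. The luminescent CellTiter-Glo signal was measured 30 min after reagent addition.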

[14] = qHTS assay to identify small molecule antagonists of the estrogen related receptor (ERR) signaling pathway (AID 1224819); settings: ERR reporter cell line, luciferase inhibition; series mostly up to 46.1 µM
In short: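 ERR reporter cell line (NTP) plated at 2,000 cells/well, settled 6 h at 37C/5% CO2, then exposed to LOPAC compounds for 18 h at 37C. One-Glo luciferase luminescence read after 30 min at room temperature.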

[15] = qHTS assay to identify small molecule agonists of the estrogen related receptor (ERR) signaling pathway (AID 1224820); settings: ERR reporter cell line, luciferase agonist mode; series mostly up to 46.1 µM
In short: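 Luminescence readout (One-Glo, 30 min RT) from NTP-supplied ERR cell line exposed to compounds for 18 h at 37 C. Cells seeded 2,000 per well and pre-incubated 6 h before pin-tool compound transfer.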

[16] = tested on: estrogen-related receptor alpha (ERRalpha) with PGC-1alpha coactivator, human; assay: qHTS assay to identify small molecule antagonists of the estrogen related receptor signaling pathway with the pleiotropic PPARgamma coactivator (PGC) (AID 1224821; calls by dose curve); settings: ERR/PGC reporter cell line, luciferase, antagonist mode; series mostly up to 46.1 µM
In short: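 PGC/ERR reporter cells; 6 h pre-incubation 37 C/5% CO2; pin-tool compound in DMSO, 18 h 37 C; One-Glo added, 30 min RT; luminescence read. qHTS antagonist mode.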

[17] = qHTS assay to identify small molecule agonists of the estrogen related receptor signaling pathway with the pleiotropic PPARgamma coactivator (PGC) (AID 1224823); settings: ERR/PGC reporter cell line, luciferase agonist mode; series mostly up to 46.1 µM
In short: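 Luminescence readout (One-Glo, 30 min RT) from PGC/ERR cell line treated 18 h at 37 C with pin-tool-delivered DMSO compound solutions; cells plated 6 h before dosing. Quantitative HTS format.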

Compound	outcome [1]	outcome [2]	Potency [3]	Potency [4]	outcome [5]	outcome [6]	Potency [7]	Potency [8]	Potency [9]	Potency [10]	Potency [11]	Potency [12]	outcome [13]	Potency [14]	outcome [15]	Potency [16]	Potency [17]
C[Si]1(C)O[Si](C)(C)O[Si](C)(C)O1	inactive	inactive	inactive	inactive	inactive	inactive	inactive	inactive	inactive	inactive	inactive						
CC(CCc1ccc2c(c1)OCO2)NN (stereo not given)	inactive		inactive		inactive	inactive	inactive	inactive	inactive			inactive	inactive				
C/C=C(\C)C(=O)OCCC(C)CCC=C(C)C (stereo not given)	inactive	inactive	inactive		inactive	inactive		inactive	inactive			inactive	inactive				
Cc1oc(C)c(C(=O)Nc2ccccc2)c1C	inactive		inactive		inactive	inactive		inactive		inactive	inactive		inactive				
CCN(Cc1cccc(S(=O)(=O)O)c1)c1ccc(C(=C2C=CC(=[N+](CC)Cc3cccc(S(=O)(=O)[O-])c3)C=C2)c2ccccc2)cc1	inactive	inactive	inactive		inactive		inactive	inactive	inactive		inactive		inactive				
CC(N)CN (stereo not given)	inactive	inactive	inactive		inactive	inactive	inactive	inactive	inactive			inactive	inactive				
CCCCCCCCCCCCCCC[C@H](O)[C@@H](N)CO	inactive	inactive		inactive	inactive	inactive		inactive	inactive	inactive	inactive		inactive				
Cc1cc(O)c2c(O)c3c(O)cccc3cc2c1	inactive		inactive		inactive	inactive		inactive	inactive	inactive	inactive	inactive	inactive				
CC1=NN(c2ccc(C(=O)O)cc2)C(=O)C1	inactive	inactive			inactive	inactive		inactive	inactive	inactive	68.6 µM (active)	inactive	inactive				
CCCCCCCCSCCO	inactive	inactive	inactive	inactive	inactive	inactive	inactive	inactive	inactive	inactive	inactive						
CCCCC(CC)COC(=O)COc1ccc(Cl)cc1C (stereo not given)	inactive	inactive			inactive	inactive	inactive	inactive	inactive			inactive	inactive				
O=C(CCCN1CCN(c2ccc(F)cc2)CC1)NC1c2ccccc2CSc2ccccc21 (stereo not given)	inactive	inactive		13.3 µM (active)	inactive	inactive			inactive			23.9 µM (active)	inactive				
CCOc1cc(N)c(Cl)cc1C(=O)NCC1CN(Cc2ccc(F)cc2)CCO1 (stereo not given)	inactive	inactive	inactive		inactive	inactive	inactive	inactive	inactive	inactive	inactive	inactive	inactive				
CC#N	inactive	inactive	inactive		inactive	inactive	inactive	inactive	inactive		inactive	inactive	inactive				
CC1=CC(=O)CC(C)(C)C1(O)/C=C/C(C)=C\C(=O)O (stereo not given)	inactive	inactive	inactive	inactive	inactive	inactive	inactive	inactive	inactive		inactive	inactive					
CCCCCCCCCOC(C)=O	inactive	inactive	inactive		inactive	inactive	inactive	inactive	inactive			inactive	inactive				
COc1cc2c(N3CCN(C(=O)Nc4ccc(OC(C)C)cc4)CC3)ncnc2cc1OCCCN1CCCCC1	inactive		inactive		inactive	inactive	inactive		inactive		inactive	inactive	inactive				
Nc1ccc(Cl)cc1[N+](=O)[O-]	inactive	inactive	inactive		inactive	inactive		inactive	inactive		inactive	inactive	inactive				
C=CC(=O)NCOCC(C)C	inactive	inactive	inactive		inactive	inactive		inactive	inactive			inactive	inactive				
O=S(=O)(c1ccccc1)c1ccc(Cl)cc1	inactive	inactive			inactive	inactive	inactive	inactive	inactive				inactive				
CC(Cl)C(Cl)Cl (stereo not given)	inactive				inactive	inactive		inactive	inactive			inactive	inactive				
NCC1CCCC(CN)C1 (stereo not given)	inactive	inactive	inactive		inactive	inactive		inactive	inactive	inactive	inactive	inactive	inactive				
CC(C)(C)C(=O)O	inactive	inactive		inactive	inactive	inactive	39.1 µM (active)	inactive	inactive	inactive	inactive	inactive					
O=C(Nc1ccc([N+](=O)[O-])cc1)Nc1ccc([N+](=O)[O-])cc1	inactive	inactive		2.37 µM (active)	inactive	inactive			inactive	inactive	inactive	inactive	inactive				
COCCOC(=O)C1=C(C)NC(C)=C(C(=O)OC/C=C/c2ccccc2)C1c1cccc([N+](=O)[O-])c1 (stereo not given)	inactive	inactive			inactive			inactive	inactive		inactive	inactive	inactive	11.9 µM (active)	inactive	17.4 µM (active)	inactive
CO[C@H]1C=CO[C@@]2(C)Oc3c(C)c(O)c4c(O)c(c5c(c4c3C2=O)=NC2(CCN(CC(C)C)CC2)N=5)NC(=O)/C(C)=C\C=C/[C@H](C)[C@H](O)[C@@H](C)[C@@H](O)[C@@H](C)[C@H](OC(C)=O)[C@@H]1C	inactive	inactive		53.3 µM (active)	inactive	inactive		inactive	inactive		inactive	inactive	inactive				
